Reference: PubChem BioAssay (NCATS)
A number with no mark means an inactive call. For part of these data: Measured potencies and affinities stand elsewhere. Active and inactive are the calls of the source. The rule behind the calls is not given here.

Key:
[1] = Ebola virus entry assay, green fluorescence channel
[2] = Ebola virus entry assay, blue channel fluorescence
[3] = Ebola virus entry assay, ratio channel
[4] = Ebola virus entry assay, green channel fluorescence
[5] = Ebola virus entry assay, reporter ratio channel; Channel type: primary
[6] = Ebola virus entry assay, blue channel (ratio component)
Throughout, for efficacy: 0% is about no effect.

| SMILES | efficacy [1] [%] | outcome [2] | outcome [3] | outcome [4] | outcome [5] | outcome [6] | AC50 [5] |
| --- | --- | --- | --- | --- | --- | --- | --- |
| CC(C)(C)c1nnc(NS(=O)(=O)c2ccc(N)cc2)s1 | -23 | inactive | inactive | inactive | inactive | inactive |  |
| CCN[C@H]1C[C@H](C)S(=O)(=O)c2sc(S(N)(=O)=O)cc21 | 10.6 | inactive | inactive | inactive | inactive | inactive |  |
| C#C[C@]1(OC(C)=O)CC[C@H]2[C@@H]3CCC4=C[C@@H](OC(C)=O)CC[C@@H]4[C@H]3CC[C@@]21C | -36.9 | inactive | inactive | inactive | inactive | inactive |  |
| Cc1ccc(/C=N/n2c(-c3ccccc3)csc2=S)cc1 | 32.3 | inactive | inactive | inactive | inactive | inactive |  |
| CC(C)(Oc1ccc(CCNC(=O)c2ccc(Cl)cc2)cc1)C(=O)O | -16.5 | inactive | inactive | inactive | inactive | inactive |  |
| CCOC(=O)OC(C)OC1=C(C(=O)Nc2ccccn2)N(C)S(=O)(=O)c2ccccc21 (configuration not stated) | 12.4 | inactive | inactive | inactive | inactive | inactive |  |
| NC(=O)CCCCC1CCSS1 (configuration not stated) | 19.1 | inactive | inactive | inactive | inactive | inactive |  |
| CC(C)(C)C(=O)NCCCC(=O)O | -17.8 | inactive | inactive | inactive | inactive | inactive |  |
| OC[C@@H](O)[C@@H](O)[C@H](O)[C@H](O)CO | 11.8 | inactive | inactive | inactive | inactive | inactive |  |
| CC(C(=O)O)c1ccc(CC2CCCC2=O)cc1 (configuration not stated) | 31.1 | inactive | inactive | inactive | inactive | inactive |  |
| O=C(NCCc1c[nH]c2ccccc12)c1cccnc1 | 15.6 | inactive | inactive | inactive | inactive | inactive |  |
| C1CCN2C[C@@H]3C[C@@H](CN4CCCC[C@@H]34)[C@H]2C1 | 13.4 | inactive | inactive | inactive | inactive | inactive |  |
| C[C@@H]1CC[C@@]2(OC1)O[C@H]1C[C@H]3[C@@H]4CC[C@H]5C[C@@H](O)CC[C@]5(C)[C@H]4CC(=O)[C@]3(C)[C@H]1[C@@H]2C | 21.9 | inactive | inactive | inactive | inactive | inactive |  |
| CCc1cccc2c3c([nH]c12)C(CC)(CC(=O)O)OCC3 (configuration not stated) | 8.5 | inactive | inactive | inactive | inactive | inactive |  |
| CC(=O)OC[C@H]1O[C@@](COC(C)=O)(O[C@H]2O[C@H](COC(C)=O)[C@@H](OC(C)=O)[C@H](OC(C)=O)[C@H]2OC(C)=O)[C@@H](OC(C)=O)[C@@H]1OC(C)=O | 9.99 | inactive | inactive | inactive | inactive | inactive |  |
| OC(CN1CCC(Cc2ccc(F)cc2)CC1)c1ccc(Cl)cc1 (configuration not stated) | -10 | inactive | inactive | inactive | inactive | inactive |  |
| CSc1ccc(C(=O)c2[nH]c(=O)[nH]c2C)cc1 | 19.8 | inactive | inactive | inactive | inactive | inactive |  |
| CC(COc1ccccc1)NC(C)C(O)c1ccc(O)cc1 (configuration not stated) | -32.1 | inactive | inactive | inactive | inactive | inactive |  |
| CCCCC(CC)COC(=O)C(C#N)=C(c1ccccc1)c1ccccc1 (configuration not stated) | 53.9 | inactive | inactive | inactive | inactive | inactive |  |
| C=CCCCCCCCCC(=O)O | -13.8 | inactive | inactive | inactive | inactive | inactive |  |
| Cc1ccc2c(Cl)cc(Cl)c(O)c2n1 | -13.1 | inactive | inactive | inactive | inactive | inactive |  |
| CCOC(=O)N1CCC(n2c(=O)[nH]c3cc(Cl)ccc32)CC1 | 43.9 | inactive | inactive | inactive | inactive | inactive |  |
| CN1[C@@H]2CC[C@H]1CC(OC(=O)c1c[nH]c3ccccc13)C2 (some centres not stated) | 45 | inactive | inactive | inactive |  | inactive | 39.8 µM (active) |
| COc1ccc(OC(=O)N(CC(=O)O)Cc2ccc(OCCc3nc(-c4ccccc4)oc3C)cc2)cc1 | -17 | inactive | inactive | inactive | inactive | inactive |  |
| CCC(=O)Nc1ccc(O)cc1 | -18.3 | inactive | inactive | inactive | inactive | inactive |  |
| CC(=O)OCC1=C(C(=O)O)N2C(=O)[C@@H](NC(=O)CSc3ccncc3)[C@H]2SC1 | -6.58 | inactive | inactive | inactive | inactive | inactive |  |
| CC(=O)[C@@]1(O)CC[C@H]2[C@@H]3CCC4=CC(=O)CC[C@]4(C)[C@H]3CC[C@@]21C | -9 | inactive | inactive | inactive | inactive | inactive |  |
